The record followed here is PubChem BioAssay (NCI).

Test systems include NCI-H23 lung; NCI-H226 lung; NCI-H322M lung; HOP-62 NSCLC; NCI-H460 lung; HOP-92 NSCLC; NCI-H522 lung; A549/ATCC NSCLC; 786-0 renal; COLO 205 colon; DU-145 prostate; MALME-3M melanoma; MDA-MB-231 breast; RXF 393 renal; SF-268 CNS; SF-295 CNS; SF-539 CNS; UACC-257 melanoma; M14 melanoma; K-562 leukemia.
Holding throughout (assay): NCI-60 one-dose screen, 48 h (100 = growth as untreated, 0 = no growth, -100 = all killed)
Conditions in all cases: 10 µM unless noted

About 83,000 compounds went through this panel and 20% of them were active in at least one assay; those are over-represented in the sample as a whole.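 Testing used 96-well plates and a 48-hour single-concentration exposure. Example: -40 means 40% of the starting cells died.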 Values without a mark were called inactive. Calls of active or inactive are those of the source. Rule for the calls: active = growth percent below 10; inactive = the rest.

In the case of `C/C(=N\Nc1ccc(S(N)(=O)=O)cc1)c1ccc(N=Nc2c(Nc3ccccc3)[nH][nH]c2=O)cc1`, the growth is 0.196% (active) with NCI-H23 lung; 42.5% in the assay on NCI-H226 lung; 9.22% (active) in the assay on NCI-H322M lung; -17.8% (active) in the assay on HOP-62 NSCLC; 8.87% (active) with NCI-H460 lung; -7.76% (active) in the assay with HOP-92 NSCLC. Also, the growth is -28.8% (active) in the assay on NCI-H522 lung; 75% in the assay with A549/ATCC NSCLC; -45.3% (active) with 786-0 renal; -10.5% (active) with COLO 205 colon; 13.8% in the assay with DU-145 prostate; -65.9% (active) in the assay with MALME-3M melanoma. Besides, the growth in the assay on MDA-MB-231 breast is -31.3% (active); in the assay with RXF 393 renal it was -24.1% (active); with SF-268 CNS, 9.33% (active); with SF-295 CNS, 5.12% (active); in the assay on SF-539 CNS it was -77.4% (active); with UACC-257 melanoma, 5.63% (active). For the same molecule, the growth with M14 melanoma was -62.5% (active).
`CNC(=O)c1cccc(NC(=O)c2ccc3c(c2)nnn3/C(C#N)=C/c2ccccn2)c1`: the growth with NCI-H23 lung was -39.3% (active); in the assay on NCI-H226 lung, -97.4% (active); in the assay with NCI-H322M lung, 91.8%; in the assay on HOP-62 NSCLC, 82.7%; in the assay on NCI-H460 lung, 51.5%; with HOP-92 NSCLC, -29.5% (active). The growth was -90% (active) with NCI-H522 lung; 83.2% in the assay on A549/ATCC NSCLC; -95.9% (active) in the assay on 786-0 renal; -86.6% (active) in the assay on COLO 205 colon; 21.7% in the assay on DU-145 prostate; 0.0446% (active) in the assay on K-562 leukemia. Besides, the growth with MALME-3M melanoma was -97% (active); in the assay on RXF 393 renal, -97.9% (active); in the assay with SF-268 CNS it was 24.4%; in the assay with SF-295 CNS, 84.3%; in the assay with SF-539 CNS, -72.8% (active); in the assay with UACC-257 melanoma, -67.2% (active). The growth with M14 melanoma was -73.6% (active).
For the molecule `O=C(O)c1ccc(-c2ccc(/C=N/NC(=O)c3[nH]c4ccc(Br)cc4c3-c3ccccc3)o2)cc1`, the growth in the assay with NCI-H23 lung was 18.3%; with NCI-H226 lung, 44.3%; in the assay with NCI-H322M lung it was 37.5%; in the assay with HOP-62 NSCLC, 9.47% (active); with NCI-H460 lung, 7.72% (active); in the assay on HOP-92 NSCLC it was -8.72% (active). The growth with NCI-H522 lung is -33.8% (active); in the assay on A549/ATCC NSCLC, 49.5%; in the assay on 786-0 renal, 19.5%; in the assay on COLO 205 colon it was 29.3%; in the assay on DU-145 prostate, 38.8%; in the assay with K-562 leukemia it was 7.51% (active). In addition, the growth is 34.6% with MALME-3M melanoma; -1.82% (active) in the assay with RXF 393 renal; 10.5% with SF-268 CNS; 6.58% (active) in the assay with SF-295 CNS; -36.9% (active) in the assay with SF-539 CNS; 45.5% with UACC-257 melanoma. The growth with M14 melanoma was 0.786% (active).
With `CC(=O)Nc1ccc(-c2cn(-c3cccc(C(=O)Nc4ccc(N5CCN(C)CC5)cc4)c3)nn2)cn1`, the growth in the assay with NCI-H23 lung is 67.4%; in the assay with NCI-H226 lung, 69.1%; in the assay on NCI-H322M lung, 96.2%; in the assay with HOP-62 NSCLC, 60%; with NCI-H460 lung, 90.4%; in the assay on HOP-92 NSCLC, 44.8%. In addition, the growth in the assay on NCI-H522 lung is 91.8%; with A549/ATCC NSCLC, 76.1%; in the assay on 786-0 renal, 12.5%; in the assay with COLO 205 colon it was 72%; in the assay on DU-145 prostate, 83.4%; with K-562 leukemia, 31.5%. Besides, the growth with MALME-3M melanoma was 72%; in the assay on RXF 393 renal, 97%; in the assay with SF-268 CNS, 88.7%; with SF-295 CNS it was 58.6%; with SF-539 CNS it was 68.6%; in the assay on UACC-257 melanoma, 100%. For the same molecule, in the assay on M14 melanoma, the growth is 87%.
Regarding `N#Cc1c(-c2cccc(Cl)c2Cl)cc(-c2ccc3ccccc3c2)[nH]c1=O`, the growth is 56.9% with NCI-H23 lung; 19.6% with NCI-H226 lung; 53.2% in the assay with NCI-H322M lung; 34.4% with HOP-62 NSCLC; 13.4% with NCI-H460 lung; -16.6% (active) in the assay with HOP-92 NSCLC. Moreover, the growth was 78.7% with NCI-H522 lung; 25.1% with A549/ATCC NSCLC; -65.1% (active) in the assay with 786-0 renal; 116% with COLO 205 colon; 75.8% with DU-145 prostate; 91.2% in the assay on K-562 leukemia. In addition, the growth is 66% with MALME-3M melanoma; 60.9% in the assay with RXF 393 renal; 71.8% in the assay with SF-268 CNS; 31.8% in the assay on SF-295 CNS; 79.7% with SF-539 CNS; 94.2% in the assay on UACC-257 melanoma. Besides, the growth in the assay with M14 melanoma was 32.5%.
Take `CC(=O)NNc1ccc2nnc(-c3ccccc3)n2n1`: the growth in the assay on NCI-H23 lung was 96.6%; in the assay on NCI-H226 lung, 105%; in the assay on NCI-H322M lung, 102%; with HOP-62 NSCLC it was 116%; with NCI-H460 lung, 106%; in the assay with HOP-92 NSCLC, 109%. Also, the growth in the assay with NCI-H522 lung is 109%; with A549/ATCC NSCLC, 102%; in the assay with 786-0 renal, 104%; with COLO 205 colon, 104%; with DU-145 prostate, 103%; in the assay on MALME-3M melanoma it was 98.5%. Besides, the growth in the assay on MDA-MB-231 breast is 106%; in the assay on RXF 393 renal, 101%; in the assay on SF-268 CNS it was 95%; in the assay with SF-295 CNS, 104%; in the assay with SF-539 CNS it was 103%; with UACC-257 melanoma, 109%. In addition, the growth with M14 melanoma is 98.8%.
On to `COc1ccc(-c2cc(C(=O)NCc3ccccc3)nn2-c2ccc(S(C)(=O)=O)cc2)cc1OC`, for which the growth with NCI-H23 lung is 105%; in the assay with NCI-H226 lung it was 98.5%; in the assay on NCI-H322M lung, 122%; in the assay with HOP-62 NSCLC, 99.7%; with NCI-H460 lung it was 108%; in the assay with HOP-92 NSCLC, 73%. The growth was 87.4% in the assay on NCI-H522 lung; 93.8% in the assay with A549/ATCC NSCLC; 98.6% with 786-0 renal; 116% in the assay with COLO 205 colon; 105% in the assay with DU-145 prostate; 105% with K-562 leukemia. Also, the growth is 108% in the assay with MALME-3M melanoma; 110% with RXF 393 renal; 97.3% with SF-268 CNS; 98.1% in the assay on SF-295 CNS; 95.2% in the assay with SF-539 CNS; 105% in the assay on UACC-257 melanoma. The growth with M14 melanoma was 111%.
Turning to `N/C(=N\c1nc2ccccc2s1)NC(=O)NCCCCCCO`, the growth in the assay with NCI-H23 lung is 31.4%; in the assay on NCI-H226 lung it was 36.2%; in the assay on NCI-H322M lung, 71.1%; with HOP-62 NSCLC it was 43.5%; with NCI-H460 lung, 59.3%; with HOP-92 NSCLC it was 22%. Further, the growth in the assay on NCI-H522 lung was 36%; in the assay on A549/ATCC NSCLC, 55%; in the assay on 786-0 renal it was 58.7%; with COLO 205 colon, 88.1%; in the assay on DU-145 prostate, 56.7%; with K-562 leukemia, 23.4%. In addition, the growth is 54% in the assay with MALME-3M melanoma; 43.6% in the assay with RXF 393 renal; 61.6% with SF-268 CNS; 21.4% in the assay with SF-295 CNS; 64.8% with SF-539 CNS; 29.2% in the assay on UACC-257 melanoma. Besides, the growth in the assay with M14 melanoma is 67.3%.
